Measured potencies and affinities stand elsewhere. Activity calls are given as the source filed them. How the calls were made is not given here.

The nature of this assay: viability loss in mammalian cells – cytotoxicity control, dose response (AID 492950). The note with it: mammalian cell viability, cytotoxicity counter-screen; series mostly up to 40 µM. A general note: Counterscreens check selectivity or assay interference.
Consider `N#CC1=C(N)Oc2n[nH]c(-c3cccs3)c2C1c1ccccc1C(=O)O` (stereo not drawn), for which the molecule was classed as inactive.

In the case of `O=c1cc(-c2ccc(Br)cc2)[nH][nH]1`, the call was inactive.

Consider `O=C(CSc1nnc(-c2ccccc2Cl)o1)Oc1ccc(Br)cc1`, for which the molecule was classed as inactive.

For the molecule `Cc1ccc(-c2[nH]nc3c2C(c2ccc(OC(=O)N4CCOCC4)cc2)C(C#N)=C(N)O3)cc1` (stereo not drawn), the call was inactive.

Regarding `COc1ccc(/C=C2/C(=O)N(c3ccccc3)N=C2C)cc1OC`, the call was inactive.

With `CCOc1cc(C2C(C#N)=C(N)Oc3n[nH]c(-c4ccccc4)c32)ccc1O` (stereo not drawn), the outcome was inactive.

As to `O=C(Cc1cc(=O)[nH][nH]1)N/N=C/C=C/c1ccccc1`, the result was inactive.

Take `Cc1[nH]n(-c2ccccc2)c(=O)c1C(c1cccc([N+](=O)[O-])c1)c1c(C)[nH]n(-c2ccccc2)c1=O`: the molecule was called inactive.

In the case of `Cc1nc2ccccc2c2c1C(=O)N(C)C2=O`, the result was inactive.

Take `C/C(=N\NC(=O)c1ccncc1)c1cc2ccccc2oc1=O`: the molecule was classed as inactive.

Take `CC(=O)N1CCC2(CC1)C(C#N)=C(N)Oc1n[nH]c(CSc3ccc(C)cc3)c12`: the result was inactive.

As to `O=C(Cc1cc(=O)[nH][nH]1)N/N=C/C(Cl)=C/c1ccccc1`, the result was inactive.

As for `Cc1ccsc1/C=N/NC(=O)Cc1cc(=O)[nH][nH]1`, the molecule was classed as inactive.

Take `O=c1cc(-c2ccc(Cl)c(Cl)c2)[nH][nH]1`: the result was inactive.

As for `Cn1c(O)c(C2=NN(C(=O)CCl)C(c3ccccc3)C2)c(=O)n(C)c1=O` (stereo not drawn), the result was inactive.

Regarding `COc1ccc(/C=C2/C(=O)N(c3ccccc3)N=C2C)c(OC)c1`, the result was inactive.

Consider `CCCc1[nH]nc2c1C(c1ccoc1)C(C#N)=C(N)O2` (stereo not drawn), for which the outcome was inactive.

Turning to `O=C(Cc1cc(=O)[nH][nH]1)N/N=C/c1cccc2ccccc12`, the call was inactive.

The values are drawn from PubChem BioAssay AID492950 (Southern Research Specialized Biocontainment Screening …, 2010).
